From PubChem
BioA inh – inhibitors of Mycobacterium tuberculosis BioA enzyme; purified M. tuberculosis BioA enzyme, plate reader; AID 602481; actives 0.096% (n = 360,000); inhibition, % at 9.99 µM; in the data active means inhibition above about 40%; inconclusive means no clear call, values can overlap the other calls
Yp Topo-I inh – Y. pestis Topo-I inhibition via cleavage products; actives 0.064% (n = 360,000); Y. pestis Topo-I cleavage product accumulation, plate reader; activity, % at 10 µM; AID 504884; in the data active means activity above about 50%, passing the limit was not always enough; inconclusive means no clear call, values can overlap the other calls
TcdB inh – inhibitors of Clostridioides difficile toxin B glycohydrolase | actives 0.24% (n = 350,000) | inhibition, % at 9.99 µM | TcdB glycohydrolase enzymatic assay, plate reader | P18177; in the data active means inhibition above about 10%
DUSP3 inh – DUSP3 (human) phosphatase inhibition; actives 0.52% (n = 290,000); AID 1654; P51452; inhibition, % at 13.3 µM; recombinant VHR phosphatase, pNPP absorbance; in the data active means inhibition above about 50%
Target sequence (P51452 whole entry, looked up): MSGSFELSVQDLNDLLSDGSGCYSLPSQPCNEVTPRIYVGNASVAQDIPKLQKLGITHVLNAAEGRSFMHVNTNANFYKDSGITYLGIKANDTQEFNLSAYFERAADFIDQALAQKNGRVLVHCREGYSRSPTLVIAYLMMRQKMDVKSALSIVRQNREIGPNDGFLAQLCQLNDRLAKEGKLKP
Vc quorum ag – quorum light induction in luxS cqsA deficient V. cholerae | actives 0.16% (n = 350,000) | activation, % at 18.7 µM | AID 588436 | V. cholerae BH1578 lux reporter, luminescence, 6 h; in the data active means activation mostly above about 9.7%, no sharp cut-off; inconclusive means no clear call, values can overlap the other calls; inactive means mostly below about 3.7%
* = called active by the depositor; i = inactive; ? = inconclusive; nt = no result given; + = active, no number; ! = not confirmed by another sample. In the library only some 0.73% were active in any assay of this set; here they are far more common.

SMILES | BioA inh | Yp Topo-I inh | TcdB inh | DUSP3 inh | Vc quorum ag
CN(C)C(=O)c1cccc(-c2ccc3c(c2)[C@@H]2[C@@H](CCN2S(=O)(=O)c2ccccc2)[C@@H](CO)N3)c1 | 1 | nt | 1 | nt | nt
CSc1nc(Cc2ccccc2)nc2ccccc12 | nt | 13 | 0 | 53* | 0
CC(=O)Nc1ccc(C)cc1 | -1 | -6 | 0 | nt | 0
C[C@@H]1CCCCO[C@H](CN(C)S(=O)(=O)c2ccccc2)[C@@H](C)CN([C@@H](C)CO)C(=O)c2cc(NC(=O)C3CCCCC3)ccc2O1 | -3 | nt | 1 | nt | nt
C[C@@H]1CN([C@@H](C)CO)C(=O)c2cc(NS(=O)(=O)c3cn(C)cn3)ccc2O[C@@H](C)CCCCO[C@H]1CN(C)S(=O)(=O)c1ccc(F)cc1 | 1 | nt | -2 | nt | nt
O=C(CCN1CCCCC1)N[C@@H]1CC[C@@H](CCn2cc(-c3ccccc3)nn2)O[C@H]1CO | 3 | nt | 1 | nt | nt
O=C(NC(=S)Nc1ccc(O)cc1)c1cncc(Br)c1 | nt | 0 | 15* | nt | -1
C=CCn1c(SCC(=O)N2CCOCC2)nc2sc(C)c(C)c2c1=O | 0 | 7 | 1 | 51* | 0
Cc1c(CNC(=O)c2c([N+](=O)[O-])cnn2C)cnn1C | 2 | 1 | 24* | 15 | i
COc1ccc(NC(=O)c2ccc(NC(=O)c3cccs3)cc2)cc1 | -2 | 0 | 2 | 4 | nt
O=C(CSc1nnc(-c2ccncc2)o1)N1CCCCCC1 | nt | 1 | 18* | 4 | 4
NNC(=O)c1cc(-c2ccc(N)cc2)nc2ccc(Br)cc12 | -1 | -1 | 1 | 54* | 1
COc1ccc(NC(=O)c2cc(-c3ccco3)on2)cc1OC | 0 | -1 | 0 | 53* | 0
Cc1cccc(NC(=S)N(CCc2nc3cc(C)c(C)cc3[nH]2)Cc2cccnc2)c1 | nt | -2 | nt | 37 | i
C[C@@H]1CN([C@H](C)CO)S(=O)(=O)c2ccc(C#CC3CC3)cc2O[C@@H]1CN(C)Cc1ccc(F)cc1 | -2 | nt | 0 | nt | nt
Cc1ccc(C)c(NC(=S)N(CCc2nc3cc(C)c(C)cc3[nH]2)Cc2cccnc2)c1 | -1 | -9 | nt | 53* | i
C[C@@H]1CCCCO[C@H](CN(C)S(=O)(=O)c2ccccc2)[C@@H](C)CN([C@H](C)CO)C(=O)c2cc(NS(=O)(=O)c3cn(C)cn3)ccc2O1 | -2 | nt | 0 | nt | nt
O=C1NC(Cc2ccccc2)c2nc3ccccc3c(=O)n2-c2cc3ccccc3cc21 (stereo not drawn) | -1 | 51* | 1 | nt | -1
CCCS(=O)(=O)N1CCCC(C(=O)NCCCN(CC)c2cccc(C)c2)C1 (stereo not drawn) | 0 | 23 | nt | 24 | +
O/N=C/c1cccc[n+]1CCCCCC[n+]1ccccc1/C=N/O | -1 | 1 | 0 | 60* | -1
CC1(C)C(C(=O)N2CCN(C(=O)c3ccccc3)CC2)C1(C)C | -2 | 6 | 0 | 58* | i
CCNC(=O)C[C@@H]1CC[C@H]2[C@@H](COc3ccc(NC(C)=O)cc3C(=O)N2C)O1 | -1 | nt | 16* | nt | nt
CC(=O)NC(Cc1ccccc1)C(=O)O (stereo not drawn) | 2 | -2 | 2 | nt | 0
Cc1ccccc1NC(=O)CNc1ccc(Cl)c(C(F)(F)F)c1 | 3 | 2 | nt | 58* | -1
O=[N+]([O-])c1cc(Cl)cc(/C=N\Nc2ccccn2)c1O | -1 | -9 | nt | 24 | 25*
SMILES | BioA inh | Yp Topo-I inh | TcdB inh | DUSP3 inh | Vc quorum ag
O=C(C[C@H]1C[C@@H]2c3cc(NC(=O)C4CCOCC4)ccc3O[C@@H]2[C@H](CO)O1)NCc1ccccc1F | -3 | nt | 1 | nt | nt
Cc1ccc(C)c(-c2ccc(=O)n(Cc3ccc(F)cc3Cl)n2)c1 | 3 | 42 | 5 | 5 | 0
C[C@@H]1CN([C@@H](C)CO)C(=O)c2cc(-c3cccc(C#N)c3)cnc2O[C@@H]1CN(C)C(=O)c1cnccn1 | -3 | nt | 0 | nt | nt
Cc1c(NC(=O)c2ccc(S(=O)(=O)N(C)C)cc2)cccc1-n1cnnn1 | -1 | 4 | -1 | nt | -3
O=C(NCC[C@@H]1CC[C@@H](NC(=O)C2CCCC2)[C@@H](CO)O1)c1cnccn1 | -1 | nt | -1 | nt | nt
CC(C)(C)N(Cc1ccccc1)C(=O)COC(=O)CNS(=O)(=O)c1ccc2ccccc2c1 | 0 | 4 | -1 | nt | 0
COc1cccc(Cn2c(=O)oc3ccccc32)c1 | 2 | -1 | -7 | 53* | i
CN(C)CCOC(=O)C12CC3(C)CC(C)(CC(C)(C3)C1)C2 | -4 | -13 | -1 | 52* | i
COC(=O)c1ccc(CNC(=O)c2ccc(OCC(=O)N3CCOCC3)c(OC)c2)cc1 | 4 | -6 | 3 | nt | -1
COc1ccc(Cn2c(C3CCCCC3)nc3c(c(=O)c4ccccc4n3C)c2=O)cc1 | nt | nt | nt | 54* | nt
COc1ccc([C@H]2CC(=O)C=C(c3ccc(OC(F)(F)F)cc3)C2)cc1 | 0 | 15 | -1 | nt | i
COc1ccccc1-c1cn(CC[C@H]2CC[C@@H](NC(=O)C3CCC3)[C@H](CO)O2)nn1 | -1 | nt | 0 | nt | nt
COc1ccc(NC2CCCN(C(=O)CN3CCOC3=O)C2)cc1 (stereo not drawn) | 0 | -3 | 1 | 10 | i
CC1(C)Cc2c(sc3ncn4c(=S)[nH]nc4c23)CO1 | nt | -10 | 22* | 4 | -2
O=C(Nc1cccc(Cl)c1)Nc1ccccc1C(=O)O | -1 | 0 | 4 | -13 | 0
O=C(C[C@H]1CC[C@@H](NC(=O)CC2CC2)[C@H](CO)O1)NCc1ccc(Cl)cc1 | -1 | nt | 1 | nt | nt
COc1ccc(CNC(=O)C[C@@H]2CC[C@@H]3[C@H](COc4ccc(NC(C)=O)cc4C(=O)N3C)O2)cc1 | 0 | nt | 1 | nt | nt
Cc1ccc(OCC(=O)NNC(=O)c2cc(C)[nH]n2)cc1 | nt | 2 | nt | 0 | 0
Cc1cc(N2CCCC2=O)cc(C)c1S(=O)(=O)Nc1c(C)nn(C)c1C | 2 | -4 | 42* | 8 | 0
CC(C)(C)NC(=O)C(c1ccncc1)N(CC1CCCO1)C(=O)Cn1nnc(-c2ccc(F)cc2)n1 (stereo not drawn) | nt | 0 | 1 | 14 | -2
Cc1ccccc1OC(C)C(=O)Nc1ccc2c(c1)OCO2 (stereo not drawn) | 1 | -4 | 0 | 18 | i
CC(=O)Nc1ccc(N2CCCCC2)cc1 | 1 | -3 | nt | 30 | i
CC(=O)N1CC2(C1)[C@@H](c1ccccc1)[C@@H](CO)N2Cc1cccc(Cl)c1 | nt | nt | -1 | nt | nt
O=C(COc1ncnc2ccccc12)NCCc1ccc(F)cc1 | nt | -4 | 13* | 14 | -1
C/C(=N\NC(=O)c1cccnc1)c1ccccc1 | 4 | -4 | -4 | 59* | -2
COc1ccccc1CNC(=O)C[C@H]1CC[C@H](NC(=O)CC2CC2)[C@@H](CO)O1 | 0 | nt | 1 | nt | nt
